From PubChem BioAssay (Tox21) come the findings set out here.

SMILES strings stand for the structures. Records with an inconclusive call do not appear. Where a call stands in place of a potency, no number is given. Calls of active or inactive are those of the source. Calls follow the shape of the dose curve; as a rule, active = well fitted cell-killing curve with a large enough effect in the repeat runs; inconclusive = weak or mixed curves, or effect the other way; inactive = flat fitted curve, though single readings scatter.
Potency is read from the fitted curve at half-maximal effect.

The test in a line: qHTS RealTime-Glo MT Cell Viability Assay in HEK293 cells - 24 hour (AID 1224886). Also: nearly all actives have a fitted effect of over 50% in size. Particulars: RealTime-Glo luminescence; series mostly up to 76.8 µM. The source says:
National Center for Advancing Translational Sciences [NCATS]
NIH Chemical Genomics Center [NCGC]
U.S. Environmental Protection Agency [EPA]
National Institutes of Environmental Health Sciences [NIEHS]
National Toxicology Program [NTP]
U.S. Food and Drug Administration [FDA]
Measure of cell viability is critical in the cell-base assay. Analysis of cell viability is necessary for the characterization of cell responses to cytotoxic drugs and environmental stress. A RealTime-Glo MT Cell Viability Assay to monitor cell viability in real time of continues cell culture during 40 hours of compound treatment was used to screen Tox21 10K library compounds in Hek293 cells. The RealTime-Glo MT Cell Viability Assay is a nonlytic, homogeneous, bioluminescent method to measure cell viability in real time using a simple, plate-based method. The assay involves adding NanoLuc luciferase and a cell-permeant prosubstrate to cells in culture. Viable cells reduce the proprietary prosubstrate to generate a substrate for NanoLuc luciferase. This substrate diffuses from cells into the surrounding culture medium, where it is rapidly used by the NanoLuc Enzyme to produce a luminescent signal. The signal correlates with the number of viable cells, making the assay well suited for cytotoxicity studies.
Tox21 Assay Protocol Summary:
The mixture of Hek293 cell suspension and reagents were dispensed at 600cells/6 ul/well in 1536-well tissue culture treated black solid bottom plates using a Multidrop dispenser. After the assay plates were incubated at a 37 C/5% CO2 incubator for 5 hours, 23 nL of compounds dissolved in DMSO, positive and negative controls was transferred to the assay plate by a pintool work station. The plates were incubated at 37 C for 40 hours. The luminescence intensity were measured at 0h, 8h, 16h, 24h, 32h and 40h time points using ViewLux plate reader during compound treatment.
(qHTS replaces the single test concentration by a dilution series.)
As for `CCC(C)n1c(=O)[nH]c(C)c(Br)c1=O` (stereo not given), the Potency result was “inactive”.
With `C[C@]12CC[C@H]3[C@@H](CC=C4C[C@@H](O)CC[C@@]43C)[C@@H]1CC[C@@H]2O` the entry was “inactive”; with `Cc1ncsc1CCCl`, “inactive”.
To `ClCC(Cl)Cl` belongs “inactive”.
With `c1cc2c(c(N3CCNCC3)c1)OCCO2` the entry was “inactive”; with `CCC(=O)C(CCN(C)C)(c1ccccc1)c1ccccc1`, “inactive”.
On to `O=[N+]([O-])c1ccc(CBr)cc1`, for which the Potency entry was “inactive”.
`O=CNC(N1CCN(C(NC=O)C(Cl)(Cl)Cl)CC1)C(Cl)(Cl)Cl` (stereo not given): the Potency entry was “inactive”.
On to `CCOP(=S)(OCC)Oc1ncn(-c2ccccc2)n1`, for which the Potency entry was “inactive”.
To `CC1(C)C(=O)NC(=O)NC1=O` belongs “inactive”; to `COC(=O)C1=CCCN(C)C1`, “inactive”.
To `NC1=NC(=O)C(c2ccccc2)O1` (stereo not given) belongs “inactive”.
To `CNC(=O)O/N=C(\C)SC` belongs “inactive”; to `CCOP(=S)(OCC)SCSc1ccc(Cl)cc1`, “inactive”.
`CN1C[C@@H](NS(=O)(=O)N(C)C)C[C@@H]2c3cccc4c3c(cn4C)C[C@H]21`: the Potency result is “inactive”.
To `CC1(C)COP(Oc2ccccc2)OC1` belongs “inactive”; to `Fc1cc(Br)ccc1CBr`, “inactive”.
Consider `O=C(Nc1ccccc1)N(Cc1ccc(Cl)cc1)C1CCCC1`, for which the Potency is 21.9 µM (active).
Consider `CC(C)COP(=O)(OCC(C)C)OCC(C)C`, for which the Potency entry was “inactive”.
`N#CCNCC#N`: the Potency entry was “inactive”.
With `C[N+](=O)[O-]` the entry was “inactive”; with `[O]=[Cd]`, “inactive”; with `N#CC(CCc1ccc(Cl)cc1)(Cn1cncn1)c1ccccc1` (stereo not given), 17.4 µM (active).
With `CCC(C)(C)c1cc(-n2nc3ccccc3n2)c(O)c(C(C)(C)CC)c1` the figure was 24.9 µM (active); with `CC(C=O)Cc1ccc2c(c1)OCO2` (stereo not given), “inactive”.
With `O=C(O)c1cccc(Cl)c1` the entry was “inactive”; with `CC(C)(C)OC(=O)c1ncn2c1[C@@H]1CCCN1C(=O)c1c(Br)cccc1-2`, “inactive”.
For `Clc1cccc(N2CCNCC2)c1`, the Potency result was “inactive”.
With `OC(Cn1cncn1)(c1ccc(F)cc1)c1ccccc1F` (stereo not given) the entry was “inactive”; with `COC(=O)C(C)Oc1ccc(Oc2ccc(Cl)cc2Cl)cc1` (stereo not given), “inactive”.
With `ClCCCN1CCN(c2cccc(Cl)c2)CC1` the entry was “inactive”; with `COc1cccc2c1cc([N+](=O)[O-])c1c(C(=O)O)cc3c(c12)OCO3`, 3.09 µM (active); with `Cc1cccc(C#N)c1`, “inactive”.
With `OCCSCSCCO` the entry was “inactive”; with `O=S(=O)(O)C(F)(F)C(F)(F)C(F)(F)C(F)(F)C(F)(F)C(F)(F)F`, “inactive”; with `NC(=O)O`, “inactive”.
On to `CCOP(=S)(OCC)Oc1cc(-c2ccccc2)on1`, for which the Potency result was “inactive”.
Regarding `CCN(CC)c1nc(C)cc(OP(=S)(OC)OC)n1`, the Potency entry is “inactive”.
With `ClC(Br)Br` the entry was “inactive”; with `CSc1ccc(C(=O)C(C)(C)N2CCOCC2)cc1`, “inactive”.
